Reference: article PMC7862700, “An all-to-all approach to the identification of sequence-specific readers for epigenetic DNA modifications on cytosine”

Tests used:
Assay in all cases: DAPPL (digital affinity profiling via proximity ligation, sequencing); 10 mM Tris-HCl pH 7.5, 50 mM NaCl, 1 mM DTT, 4% glycerol, room temperature, 30 min; GST-TFs on glutathione beads, 16-mer random dsDNA library, 0.1% formaldehyde crosslink after washing; high values mean tight binding
Settings in all cases: protein: recombinant; tags: N-terminal GST; dsDNA, one strand shown
GABPA = target: T1, GABPA (Homo sapiens, UniProt Q06546 1-454)
T1 sequence: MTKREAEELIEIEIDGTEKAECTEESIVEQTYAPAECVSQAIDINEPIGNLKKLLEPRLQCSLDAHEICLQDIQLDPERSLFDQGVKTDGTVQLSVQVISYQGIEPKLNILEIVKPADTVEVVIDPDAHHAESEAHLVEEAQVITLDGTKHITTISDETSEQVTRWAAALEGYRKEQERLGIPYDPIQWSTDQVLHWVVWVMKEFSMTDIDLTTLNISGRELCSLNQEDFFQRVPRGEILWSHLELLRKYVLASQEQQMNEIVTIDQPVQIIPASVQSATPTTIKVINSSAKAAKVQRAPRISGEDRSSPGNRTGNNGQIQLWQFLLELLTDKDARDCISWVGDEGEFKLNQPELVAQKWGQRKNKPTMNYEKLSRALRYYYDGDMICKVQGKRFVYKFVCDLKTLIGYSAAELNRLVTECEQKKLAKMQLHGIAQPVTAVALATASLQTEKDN
How it was run: (§1)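 GST fusions of human transcription factors were expressed in yeast and captured with glutathione beads. Once given DNA barcodes and pooled alongside a tag-only sample, they were incubated for 30 min at room temperature with 200 nmole of a random double-stranded 16-mer DNA library in Tris/NaCl/DTT/glycerol buffer, then washed, crosslinked (0.1% formaldehyde), proximity-ligated, PCR-amplified and sequenced on an Illumina NextSeq500. The binding signal of each hexamer is its read frequency for a factor divided by its frequency for the tag-only sample.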

ELF1 = ELF1 (Homo sapiens, UniProt P32519 1-619)
How it was run: as §1

EHF = target: T2, EHF (Homo sapiens, UniProt Q9NZC4 1-300)
T2 sequence: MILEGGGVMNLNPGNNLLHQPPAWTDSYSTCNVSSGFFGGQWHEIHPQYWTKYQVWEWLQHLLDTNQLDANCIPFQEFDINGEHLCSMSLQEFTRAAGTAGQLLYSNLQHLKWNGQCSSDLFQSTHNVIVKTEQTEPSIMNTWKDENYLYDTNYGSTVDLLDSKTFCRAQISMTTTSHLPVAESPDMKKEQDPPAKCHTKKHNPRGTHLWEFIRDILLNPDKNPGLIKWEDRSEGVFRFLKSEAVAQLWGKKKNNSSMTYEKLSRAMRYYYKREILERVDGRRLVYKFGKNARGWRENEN
How it was run: as §1

SPIB = SPIB (Homo sapiens, UniProt Q01892 1-262)
How it was run: as §1

ELK3 = target: T3, ELK3 (Homo sapiens, UniProt P41970 1-407)
T3 sequence: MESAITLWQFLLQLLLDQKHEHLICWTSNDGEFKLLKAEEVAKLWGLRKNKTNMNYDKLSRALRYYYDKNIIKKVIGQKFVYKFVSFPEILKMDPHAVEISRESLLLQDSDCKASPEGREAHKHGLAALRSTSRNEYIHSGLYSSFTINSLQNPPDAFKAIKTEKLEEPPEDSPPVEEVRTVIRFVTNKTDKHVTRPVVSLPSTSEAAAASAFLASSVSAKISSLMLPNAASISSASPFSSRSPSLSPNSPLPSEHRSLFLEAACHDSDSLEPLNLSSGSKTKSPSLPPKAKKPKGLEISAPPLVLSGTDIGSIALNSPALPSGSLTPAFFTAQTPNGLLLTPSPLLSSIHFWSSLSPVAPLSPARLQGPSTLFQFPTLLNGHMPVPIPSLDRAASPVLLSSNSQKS
How it was run: as §1

ETV5 = ETV5 (Homo sapiens, UniProt P41161 1-510)
How it was run: as §1

ELF4 = ELF4 (Homo sapiens, UniProt Q99607 1-663)
How it was run: as §1

ELK4 = target: T4, ELK4 (Homo sapiens, UniProt P28324-2 1-405)
T4 sequence: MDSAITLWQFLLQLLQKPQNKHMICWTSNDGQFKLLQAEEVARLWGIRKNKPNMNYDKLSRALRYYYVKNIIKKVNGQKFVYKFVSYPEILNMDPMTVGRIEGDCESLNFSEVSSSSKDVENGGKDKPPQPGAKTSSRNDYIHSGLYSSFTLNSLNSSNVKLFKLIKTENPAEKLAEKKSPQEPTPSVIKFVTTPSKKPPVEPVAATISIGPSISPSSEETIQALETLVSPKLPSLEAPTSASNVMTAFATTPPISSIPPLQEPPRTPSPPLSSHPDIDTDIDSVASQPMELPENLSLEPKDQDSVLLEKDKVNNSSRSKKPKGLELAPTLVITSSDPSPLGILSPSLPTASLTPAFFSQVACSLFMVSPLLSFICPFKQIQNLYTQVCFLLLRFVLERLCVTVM
How it was run: as §1

ELF3 = target: T5, ELF3 (Homo sapiens, UniProt P78545 1-371)
T5 sequence: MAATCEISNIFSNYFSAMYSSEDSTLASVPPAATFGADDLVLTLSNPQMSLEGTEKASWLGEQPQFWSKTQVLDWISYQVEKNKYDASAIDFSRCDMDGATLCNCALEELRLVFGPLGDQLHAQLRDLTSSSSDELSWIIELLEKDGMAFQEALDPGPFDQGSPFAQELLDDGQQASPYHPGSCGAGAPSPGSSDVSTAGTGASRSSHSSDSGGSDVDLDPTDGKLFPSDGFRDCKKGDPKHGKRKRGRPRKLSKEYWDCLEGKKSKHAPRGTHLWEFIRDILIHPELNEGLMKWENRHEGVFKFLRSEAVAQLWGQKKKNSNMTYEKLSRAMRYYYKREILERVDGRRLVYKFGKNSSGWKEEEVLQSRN
How it was run: as §1

ETV1 = ETV1 (Homo sapiens, UniProt P50549 1-477)
How it was run: as §1

SPDEF = target: T6, SPDEF (Homo sapiens, UniProt O95238 1-335)
T6 sequence: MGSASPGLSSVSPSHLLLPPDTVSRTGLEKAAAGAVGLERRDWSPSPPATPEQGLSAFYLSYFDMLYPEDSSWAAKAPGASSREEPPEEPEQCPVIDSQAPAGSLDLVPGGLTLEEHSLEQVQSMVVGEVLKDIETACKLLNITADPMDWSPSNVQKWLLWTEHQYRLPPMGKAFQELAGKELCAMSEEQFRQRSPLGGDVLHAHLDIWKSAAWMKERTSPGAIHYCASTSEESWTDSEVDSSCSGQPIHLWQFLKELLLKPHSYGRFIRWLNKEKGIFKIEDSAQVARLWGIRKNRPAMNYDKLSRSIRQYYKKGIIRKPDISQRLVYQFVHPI
How it was run: as §1

ETV3 = target: T7, ETV3 (Homo sapiens, UniProt P41162-2 1-143)
T7 sequence: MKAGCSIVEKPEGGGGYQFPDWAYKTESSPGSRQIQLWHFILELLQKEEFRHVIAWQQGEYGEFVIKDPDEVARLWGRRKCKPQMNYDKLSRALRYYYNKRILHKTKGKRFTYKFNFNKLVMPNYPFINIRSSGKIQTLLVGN
How it was run: as §1

ETV6 = ETV6 (Homo sapiens, UniProt P41212 1-452)
How it was run: as §1

ELK1 = target: T8, ELK1 (Homo sapiens, UniProt P19419 1-428)
T8 sequence: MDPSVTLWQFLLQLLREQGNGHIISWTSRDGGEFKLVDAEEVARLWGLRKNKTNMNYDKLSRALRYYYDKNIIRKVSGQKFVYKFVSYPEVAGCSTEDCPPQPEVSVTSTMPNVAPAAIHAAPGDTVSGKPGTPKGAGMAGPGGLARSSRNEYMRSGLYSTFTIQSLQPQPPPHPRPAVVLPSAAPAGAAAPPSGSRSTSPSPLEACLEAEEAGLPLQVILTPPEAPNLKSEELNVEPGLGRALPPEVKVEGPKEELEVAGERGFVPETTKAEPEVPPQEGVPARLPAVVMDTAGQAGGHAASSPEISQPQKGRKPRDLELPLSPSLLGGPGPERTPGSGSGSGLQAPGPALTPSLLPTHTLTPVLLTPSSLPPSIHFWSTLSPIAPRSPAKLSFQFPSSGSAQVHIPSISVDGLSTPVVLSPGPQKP
How it was run: as §1

ERF = target: T9, ERF (Homo sapiens, UniProt P50548 1-548)
T9 sequence: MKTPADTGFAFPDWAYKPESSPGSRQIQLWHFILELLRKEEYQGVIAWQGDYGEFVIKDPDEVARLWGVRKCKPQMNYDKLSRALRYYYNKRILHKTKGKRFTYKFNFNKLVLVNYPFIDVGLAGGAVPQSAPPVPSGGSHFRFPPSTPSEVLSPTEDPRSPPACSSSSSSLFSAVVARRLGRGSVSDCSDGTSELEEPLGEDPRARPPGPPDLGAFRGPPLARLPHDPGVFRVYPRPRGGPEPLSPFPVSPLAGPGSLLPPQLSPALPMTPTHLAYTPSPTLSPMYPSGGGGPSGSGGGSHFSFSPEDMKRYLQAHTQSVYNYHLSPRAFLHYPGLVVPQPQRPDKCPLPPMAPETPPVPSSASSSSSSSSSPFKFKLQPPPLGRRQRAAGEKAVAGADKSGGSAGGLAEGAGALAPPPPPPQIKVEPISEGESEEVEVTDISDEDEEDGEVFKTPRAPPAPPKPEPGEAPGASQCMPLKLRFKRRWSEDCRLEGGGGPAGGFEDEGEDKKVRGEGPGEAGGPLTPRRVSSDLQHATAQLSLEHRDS
How it was run: as §1

ETV3L = target: T10, ETV3L (Homo sapiens, UniProt Q6ZN32 1-361)
T10 sequence: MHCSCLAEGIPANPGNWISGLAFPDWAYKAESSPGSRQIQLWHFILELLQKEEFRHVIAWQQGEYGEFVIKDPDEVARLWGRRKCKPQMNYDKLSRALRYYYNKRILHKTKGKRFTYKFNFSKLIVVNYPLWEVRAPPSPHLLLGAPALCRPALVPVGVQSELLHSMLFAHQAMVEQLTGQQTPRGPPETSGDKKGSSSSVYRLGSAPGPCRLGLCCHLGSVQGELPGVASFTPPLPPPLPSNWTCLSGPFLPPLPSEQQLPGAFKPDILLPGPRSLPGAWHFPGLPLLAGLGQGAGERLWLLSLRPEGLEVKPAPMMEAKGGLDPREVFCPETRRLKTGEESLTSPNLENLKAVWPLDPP
How it was run: as §1

ETV1, sequence (P50549 whole entry): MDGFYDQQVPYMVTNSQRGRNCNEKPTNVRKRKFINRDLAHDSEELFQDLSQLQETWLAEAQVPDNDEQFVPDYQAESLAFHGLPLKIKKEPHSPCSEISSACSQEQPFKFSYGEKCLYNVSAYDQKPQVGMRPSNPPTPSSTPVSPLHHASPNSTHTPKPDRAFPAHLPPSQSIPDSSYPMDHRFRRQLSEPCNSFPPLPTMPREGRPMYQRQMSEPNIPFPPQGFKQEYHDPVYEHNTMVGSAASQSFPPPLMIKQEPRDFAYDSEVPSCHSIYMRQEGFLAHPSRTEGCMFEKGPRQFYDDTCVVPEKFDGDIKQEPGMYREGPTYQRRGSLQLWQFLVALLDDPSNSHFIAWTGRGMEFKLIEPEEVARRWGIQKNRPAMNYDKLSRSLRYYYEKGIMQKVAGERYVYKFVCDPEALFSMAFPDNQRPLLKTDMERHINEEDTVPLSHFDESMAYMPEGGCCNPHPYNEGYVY
ETV5, sequence (P41161 whole entry): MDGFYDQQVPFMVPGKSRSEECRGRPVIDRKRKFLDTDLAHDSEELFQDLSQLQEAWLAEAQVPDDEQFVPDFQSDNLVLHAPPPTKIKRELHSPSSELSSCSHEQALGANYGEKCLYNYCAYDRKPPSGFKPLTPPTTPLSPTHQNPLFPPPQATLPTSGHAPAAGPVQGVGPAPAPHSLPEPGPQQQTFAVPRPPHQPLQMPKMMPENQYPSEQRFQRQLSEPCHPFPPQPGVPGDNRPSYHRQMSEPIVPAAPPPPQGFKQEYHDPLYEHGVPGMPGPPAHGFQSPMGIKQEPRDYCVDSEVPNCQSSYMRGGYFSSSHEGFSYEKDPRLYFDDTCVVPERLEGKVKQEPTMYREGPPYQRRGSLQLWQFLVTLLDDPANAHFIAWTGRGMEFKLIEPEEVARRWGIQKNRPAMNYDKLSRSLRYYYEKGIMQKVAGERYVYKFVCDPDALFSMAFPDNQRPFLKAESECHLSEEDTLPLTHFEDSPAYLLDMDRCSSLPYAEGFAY
ELF1, sequence (P32519 whole entry): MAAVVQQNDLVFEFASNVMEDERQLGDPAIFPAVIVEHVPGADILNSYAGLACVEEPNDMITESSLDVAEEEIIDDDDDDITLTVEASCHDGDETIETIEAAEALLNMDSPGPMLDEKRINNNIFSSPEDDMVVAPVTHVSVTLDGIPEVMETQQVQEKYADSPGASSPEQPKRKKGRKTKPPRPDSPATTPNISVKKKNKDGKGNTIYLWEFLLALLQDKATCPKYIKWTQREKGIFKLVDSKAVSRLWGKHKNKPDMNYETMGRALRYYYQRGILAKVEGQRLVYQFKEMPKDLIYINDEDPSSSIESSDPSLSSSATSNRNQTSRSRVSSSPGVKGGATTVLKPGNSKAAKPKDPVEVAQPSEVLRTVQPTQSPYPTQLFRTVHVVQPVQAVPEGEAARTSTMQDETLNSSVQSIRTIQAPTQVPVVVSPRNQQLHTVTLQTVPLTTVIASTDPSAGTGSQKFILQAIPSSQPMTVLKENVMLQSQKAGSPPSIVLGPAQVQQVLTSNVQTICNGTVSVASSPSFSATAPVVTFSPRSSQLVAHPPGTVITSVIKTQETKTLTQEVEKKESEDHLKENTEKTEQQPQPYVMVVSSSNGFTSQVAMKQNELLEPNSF
ETV6, sequence (P41212 whole entry): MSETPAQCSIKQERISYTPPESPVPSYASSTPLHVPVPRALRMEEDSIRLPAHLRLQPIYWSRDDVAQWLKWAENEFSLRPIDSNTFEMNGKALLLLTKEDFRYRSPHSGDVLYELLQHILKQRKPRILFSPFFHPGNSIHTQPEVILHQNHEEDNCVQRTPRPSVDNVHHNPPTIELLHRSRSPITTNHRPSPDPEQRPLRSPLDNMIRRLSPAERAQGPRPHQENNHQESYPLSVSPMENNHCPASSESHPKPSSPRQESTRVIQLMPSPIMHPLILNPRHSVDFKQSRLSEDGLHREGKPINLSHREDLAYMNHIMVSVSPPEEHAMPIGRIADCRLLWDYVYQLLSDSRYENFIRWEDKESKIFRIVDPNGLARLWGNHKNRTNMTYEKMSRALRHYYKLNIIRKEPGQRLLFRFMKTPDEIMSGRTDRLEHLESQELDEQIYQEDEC
ELF4, sequence (Q99607 whole entry): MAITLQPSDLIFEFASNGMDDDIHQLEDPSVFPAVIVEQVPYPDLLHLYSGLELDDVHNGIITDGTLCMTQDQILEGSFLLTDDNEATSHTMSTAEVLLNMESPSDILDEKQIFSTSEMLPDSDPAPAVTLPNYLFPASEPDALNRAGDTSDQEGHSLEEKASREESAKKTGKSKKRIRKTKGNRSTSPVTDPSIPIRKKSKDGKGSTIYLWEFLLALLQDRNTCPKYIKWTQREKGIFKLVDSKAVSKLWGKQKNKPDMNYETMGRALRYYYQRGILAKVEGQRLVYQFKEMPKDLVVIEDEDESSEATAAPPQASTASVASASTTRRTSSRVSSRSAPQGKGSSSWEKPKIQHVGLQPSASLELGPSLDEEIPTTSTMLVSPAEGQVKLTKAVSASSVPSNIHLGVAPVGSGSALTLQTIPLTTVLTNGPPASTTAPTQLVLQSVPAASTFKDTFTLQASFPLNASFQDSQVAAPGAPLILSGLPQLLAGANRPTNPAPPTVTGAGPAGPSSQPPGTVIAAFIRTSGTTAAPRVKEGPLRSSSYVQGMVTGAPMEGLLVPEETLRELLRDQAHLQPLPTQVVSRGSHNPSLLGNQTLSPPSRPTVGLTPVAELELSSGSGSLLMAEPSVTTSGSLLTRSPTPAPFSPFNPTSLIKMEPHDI
SPIB, sequence (Q01892 whole entry): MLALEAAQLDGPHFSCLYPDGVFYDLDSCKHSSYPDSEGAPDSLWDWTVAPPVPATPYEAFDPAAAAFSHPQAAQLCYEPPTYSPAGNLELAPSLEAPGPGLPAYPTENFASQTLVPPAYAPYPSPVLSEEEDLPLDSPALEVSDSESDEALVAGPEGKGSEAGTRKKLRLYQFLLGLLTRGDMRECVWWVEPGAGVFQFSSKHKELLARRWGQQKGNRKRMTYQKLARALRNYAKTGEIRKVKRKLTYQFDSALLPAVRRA

Sequence: ACGCGG
- binding signal (GABPA): 1.01 fold enrichment (6-mer frequency, TF over GST control)
- binding signal (ELF1): 1.03 fold enrichment (6-mer frequency, TF over GST control)
- binding signal (EHF): 1.04 fold enrichment (6-mer frequency, TF over GST control)
- binding signal (SPIB): 1.04 fold enrichment (6-mer frequency, TF over GST control)
- binding signal (ELK3): 1.05 fold enrichment (6-mer frequency, TF over GST control)
- binding signal (ETV5): 1.02 fold enrichment (6-mer frequency, TF over GST control)
- binding signal (ELF4): 1 fold enrichment (6-mer frequency, TF over GST control)
- binding signal (ELK4): 1.03 fold enrichment (6-mer frequency, TF over GST control)
- binding signal (ELF3): 1.07 fold enrichment (6-mer frequency, TF over GST control)
- binding signal (ETV1): 1.02 fold enrichment (6-mer frequency, TF over GST control)
- binding signal (SPDEF): 1.08 fold enrichment (6-mer frequency, TF over GST control)
- binding signal (ETV3): 1.02 fold enrichment (6-mer frequency, TF over GST control)
- binding signal (ETV6): 1.07 fold enrichment (6-mer frequency, TF over GST control)

Sequence: GCAAAC
- binding signal (ELK1): 1.03 fold enrichment (6-mer frequency, TF over GST control)
- binding signal (GABPA): 1.01 fold enrichment (6-mer frequency, TF over GST control)
- binding signal (ELF1): 1.01 fold enrichment (6-mer frequency, TF over GST control)
- binding signal (ELK3): 1.04 fold enrichment (6-mer frequency, TF over GST control)
- binding signal (ETV5): 1.01 fold enrichment (6-mer frequency, TF over GST control)
- binding signal (ELF4): 1.06 fold enrichment (6-mer frequency, TF over GST control)
- binding signal (ELK4): 1.02 fold enrichment (6-mer frequency, TF over GST control)
- binding signal (ELF3): 1.13 fold enrichment (6-mer frequency, TF over GST control)
- binding signal (ETV1): 1.03 fold enrichment (6-mer frequency, TF over GST control)
- binding signal (ERF): 1.01 fold enrichment (6-mer frequency, TF over GST control)
- binding signal (ETV3L): 1.05 fold enrichment (6-mer frequency, TF over GST control)
- binding signal (ETV3): 1.04 fold enrichment (6-mer frequency, TF over GST control)
- binding signal (ETV6): 1.06 fold enrichment (6-mer frequency, TF over GST control)
